Holding throughout (experiment): DAPPL (digital affinity profiling via proximity ligation, sequencing); 10 mM Tris-HCl pH 7.5, 50 mM NaCl, 1 mM DTT, 4% glycerol, room temperature, 30 min; GST-TFs on glutathione beads, 16-mer random dsDNA library, 0.1% formaldehyde crosslink after washing; high values mean tight binding
For one assay, the target named is T1, FLI1 (Homo sapiens, UniProt Q01543 1-452).
T1 sequence: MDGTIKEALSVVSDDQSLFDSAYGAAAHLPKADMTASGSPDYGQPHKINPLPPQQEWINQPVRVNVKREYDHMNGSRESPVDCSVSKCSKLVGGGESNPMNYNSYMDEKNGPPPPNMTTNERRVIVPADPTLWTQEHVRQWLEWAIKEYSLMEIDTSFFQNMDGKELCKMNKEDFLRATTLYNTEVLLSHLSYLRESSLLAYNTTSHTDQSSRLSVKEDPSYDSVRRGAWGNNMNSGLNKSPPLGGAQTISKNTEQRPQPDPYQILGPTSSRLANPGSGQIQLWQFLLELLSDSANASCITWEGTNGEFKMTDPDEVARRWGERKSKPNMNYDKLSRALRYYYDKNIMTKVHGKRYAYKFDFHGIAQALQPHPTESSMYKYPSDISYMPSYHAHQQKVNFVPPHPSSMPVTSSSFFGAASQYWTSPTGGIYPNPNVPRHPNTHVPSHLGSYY
Conditions: protein: recombinant; tags: N-terminal GST; dsDNA, one strand shown. The essentials:
(§1)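 In yeast, human transcription factors were expressed with a GST fusion, then pulled down on glutathione beads and given DNA barcodes. Pooled with a tag-only sample, they were exposed to 200 nmole of a 16-mer random double-stranded DNA library (Tris/NaCl/DTT/glycerol buffer, room temperature, 30 min), washed, crosslinked with 0.1% formaldehyde, proximity-ligated using BsaI/T4 ligase for 1 h at 37 °C, PCR-amplified and read on an Illumina NextSeq500. Each hexamer's frequency of reads for a factor, divided by the matching frequency for the tag-only sample, gives the binding signal.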

In another assay the target is T2, ELK1 (Homo sapiens, UniProt P19419 1-428).
T2 sequence: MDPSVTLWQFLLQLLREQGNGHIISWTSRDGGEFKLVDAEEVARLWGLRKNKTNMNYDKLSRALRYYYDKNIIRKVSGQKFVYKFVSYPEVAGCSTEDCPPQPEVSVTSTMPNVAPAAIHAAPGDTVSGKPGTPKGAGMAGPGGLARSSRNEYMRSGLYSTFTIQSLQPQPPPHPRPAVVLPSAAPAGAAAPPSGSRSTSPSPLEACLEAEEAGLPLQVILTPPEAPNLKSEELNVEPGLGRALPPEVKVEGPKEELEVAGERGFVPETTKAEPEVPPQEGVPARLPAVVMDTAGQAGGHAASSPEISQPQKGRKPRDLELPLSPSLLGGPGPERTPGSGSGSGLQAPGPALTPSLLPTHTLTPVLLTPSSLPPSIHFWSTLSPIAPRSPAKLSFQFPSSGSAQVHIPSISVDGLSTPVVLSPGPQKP
Conditions: protein: recombinant; tags: N-terminal GST; dsDNA, one strand shown. An outline of the steps:
as §1

The target of the next assay is T3, GABPA (Homo sapiens, UniProt Q06546 1-454).
T3 sequence: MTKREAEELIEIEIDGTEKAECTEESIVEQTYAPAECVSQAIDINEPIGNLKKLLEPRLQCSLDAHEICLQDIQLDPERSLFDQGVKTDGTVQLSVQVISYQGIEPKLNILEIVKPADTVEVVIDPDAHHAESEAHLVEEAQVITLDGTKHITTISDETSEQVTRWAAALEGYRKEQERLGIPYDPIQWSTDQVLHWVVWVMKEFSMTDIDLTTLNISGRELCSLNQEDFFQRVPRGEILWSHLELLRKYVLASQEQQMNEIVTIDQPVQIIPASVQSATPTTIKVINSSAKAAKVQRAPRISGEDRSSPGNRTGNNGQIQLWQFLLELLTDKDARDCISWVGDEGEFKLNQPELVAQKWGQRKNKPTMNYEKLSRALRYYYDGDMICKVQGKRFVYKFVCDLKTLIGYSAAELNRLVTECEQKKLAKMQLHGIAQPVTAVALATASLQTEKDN
Conditions: protein: recombinant; tags: N-terminal GST; dsDNA, one strand shown. An outline of the steps: as §1

The next assay concerns the target T4, ERG (Homo sapiens, UniProt P11308 1-479).
T4 sequence: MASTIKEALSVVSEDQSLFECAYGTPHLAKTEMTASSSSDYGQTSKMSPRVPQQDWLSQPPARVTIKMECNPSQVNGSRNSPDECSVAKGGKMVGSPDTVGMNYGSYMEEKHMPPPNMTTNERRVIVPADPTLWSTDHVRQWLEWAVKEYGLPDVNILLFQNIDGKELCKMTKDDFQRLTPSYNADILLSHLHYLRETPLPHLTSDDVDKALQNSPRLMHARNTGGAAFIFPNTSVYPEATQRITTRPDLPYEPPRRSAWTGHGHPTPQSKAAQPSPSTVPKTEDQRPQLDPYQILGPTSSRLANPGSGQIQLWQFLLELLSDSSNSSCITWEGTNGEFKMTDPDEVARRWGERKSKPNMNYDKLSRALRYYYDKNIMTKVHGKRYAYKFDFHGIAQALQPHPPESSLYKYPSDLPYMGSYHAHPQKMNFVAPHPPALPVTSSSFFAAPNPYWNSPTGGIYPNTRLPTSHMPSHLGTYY
Conditions: protein: recombinant; tags: N-terminal GST; dsDNA, one strand shown. An outline of the steps:
as §1

The next assay concerns the target ELF1 (Homo sapiens, UniProt P32519 1-619). Conditions: protein: recombinant; tags: N-terminal GST; dsDNA, one strand shown. An outline of the steps:
as §1

Another assay addresses T5, EHF (Homo sapiens, UniProt Q9NZC4 1-300).
T5 sequence: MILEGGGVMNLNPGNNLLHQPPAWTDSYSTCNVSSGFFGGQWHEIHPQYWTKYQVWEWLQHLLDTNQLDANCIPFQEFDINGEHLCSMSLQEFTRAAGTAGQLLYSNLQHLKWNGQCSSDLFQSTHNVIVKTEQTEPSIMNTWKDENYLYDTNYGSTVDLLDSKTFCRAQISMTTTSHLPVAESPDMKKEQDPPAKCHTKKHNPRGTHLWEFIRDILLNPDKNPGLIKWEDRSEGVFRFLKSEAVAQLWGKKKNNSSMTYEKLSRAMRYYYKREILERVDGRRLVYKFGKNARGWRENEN
The settings on record: protein: recombinant; tags: N-terminal GST; dsDNA, one strand shown. The essentials: as §1

A further assay deals with SPI1 (Homo sapiens, UniProt P17947 1-270). The settings on record: protein: recombinant; tags: N-terminal GST; dsDNA, one strand shown. The essentials: as §1
A further assay deals with SPIB (Homo sapiens, UniProt Q01892 1-262). Conditions: protein: recombinant; tags: N-terminal GST; dsDNA, one strand shown. An outline of the steps: as §1
Another assay concerns the target T6, ELK3 (Homo sapiens, UniProt P41970 1-407).
T6 sequence: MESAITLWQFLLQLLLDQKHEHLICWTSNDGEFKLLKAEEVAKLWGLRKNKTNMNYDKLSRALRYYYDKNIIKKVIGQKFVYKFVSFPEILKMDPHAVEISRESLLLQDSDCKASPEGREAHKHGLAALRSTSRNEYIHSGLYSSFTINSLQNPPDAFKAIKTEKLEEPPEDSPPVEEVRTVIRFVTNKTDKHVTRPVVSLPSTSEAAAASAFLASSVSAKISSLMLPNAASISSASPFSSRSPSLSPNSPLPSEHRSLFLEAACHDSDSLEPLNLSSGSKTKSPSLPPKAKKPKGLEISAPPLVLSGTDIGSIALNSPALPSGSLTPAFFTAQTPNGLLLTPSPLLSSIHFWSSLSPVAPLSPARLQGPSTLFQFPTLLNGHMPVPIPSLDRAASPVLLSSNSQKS
The settings on record: protein: recombinant; tags: N-terminal GST; dsDNA, one strand shown. The essentials: as §1

For another assay, the target named is T7, FEV (Homo sapiens, UniProt Q99581 1-238).
T7 sequence: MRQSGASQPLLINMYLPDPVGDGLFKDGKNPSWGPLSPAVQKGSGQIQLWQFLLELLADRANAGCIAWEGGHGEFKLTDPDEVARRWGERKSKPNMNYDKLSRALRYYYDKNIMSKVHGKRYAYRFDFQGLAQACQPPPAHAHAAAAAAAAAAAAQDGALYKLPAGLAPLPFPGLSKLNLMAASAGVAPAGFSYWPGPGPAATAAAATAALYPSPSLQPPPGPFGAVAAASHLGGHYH
The settings on record: protein: recombinant; tags: N-terminal GST; dsDNA, one strand shown. The essentials:
as §1

A further assay has as its target ETV5 (Homo sapiens, UniProt P41161 1-510). The settings on record: protein: recombinant; tags: N-terminal GST; dsDNA, one strand shown. The essentials:
as §1

Another assay addresses HSF1 (Homo sapiens, UniProt Q00613 1-529). Conditions: protein: recombinant; tags: N-terminal GST; chain copies: 3; dsDNA, one strand shown. The essentials:
as §1

Another assay deals with T8, SPIC (Homo sapiens, UniProt Q8N5J4 1-248).
T8 sequence: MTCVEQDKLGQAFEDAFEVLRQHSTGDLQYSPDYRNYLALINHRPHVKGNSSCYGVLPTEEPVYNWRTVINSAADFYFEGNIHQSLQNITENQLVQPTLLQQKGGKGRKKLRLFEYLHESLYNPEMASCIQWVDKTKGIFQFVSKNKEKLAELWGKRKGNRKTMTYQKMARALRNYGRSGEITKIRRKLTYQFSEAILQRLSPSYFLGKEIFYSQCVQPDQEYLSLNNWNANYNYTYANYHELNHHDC
Conditions: protein: recombinant; tags: N-terminal GST; dsDNA, one strand shown. The essentials:
as §1

The target in a further assay is ELF4 (Homo sapiens, UniProt Q99607 1-663). The settings on record: protein: recombinant; tags: N-terminal GST; dsDNA, one strand shown. The essentials: as §1
The next assay addresses T9, ELK4 (Homo sapiens, UniProt P28324-2 1-405).
T9 sequence: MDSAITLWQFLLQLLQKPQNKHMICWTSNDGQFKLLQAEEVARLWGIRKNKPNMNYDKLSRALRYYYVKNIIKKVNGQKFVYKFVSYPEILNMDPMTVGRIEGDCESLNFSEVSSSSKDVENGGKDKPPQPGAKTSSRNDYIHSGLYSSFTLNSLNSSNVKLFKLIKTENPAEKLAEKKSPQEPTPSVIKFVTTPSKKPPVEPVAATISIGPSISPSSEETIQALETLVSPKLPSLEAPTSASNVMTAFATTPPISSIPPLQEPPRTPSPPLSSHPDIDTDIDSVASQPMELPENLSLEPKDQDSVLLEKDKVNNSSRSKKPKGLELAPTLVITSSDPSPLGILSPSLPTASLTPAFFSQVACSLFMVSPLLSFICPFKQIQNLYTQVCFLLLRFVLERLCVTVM
The settings on record: protein: recombinant; tags: N-terminal GST; dsDNA, one strand shown. The essentials: as §1

Another assay addresses T10, ETV2 (Homo sapiens, UniProt O00321 1-342).
T10 sequence: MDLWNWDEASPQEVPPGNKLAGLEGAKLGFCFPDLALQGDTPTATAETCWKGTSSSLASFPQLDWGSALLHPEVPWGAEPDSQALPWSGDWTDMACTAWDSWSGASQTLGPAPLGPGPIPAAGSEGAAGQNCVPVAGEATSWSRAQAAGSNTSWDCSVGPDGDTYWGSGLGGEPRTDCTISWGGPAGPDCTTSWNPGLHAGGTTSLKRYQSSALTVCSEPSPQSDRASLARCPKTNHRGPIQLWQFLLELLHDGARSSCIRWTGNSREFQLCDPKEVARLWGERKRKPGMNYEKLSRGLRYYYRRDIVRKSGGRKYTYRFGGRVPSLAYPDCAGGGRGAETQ
The settings on record: protein: recombinant; tags: N-terminal GST; dsDNA, one strand shown. The essentials: as §1

The target of another assay is T11, ELF3 (Homo sapiens, UniProt P78545 1-371).
T11 sequence: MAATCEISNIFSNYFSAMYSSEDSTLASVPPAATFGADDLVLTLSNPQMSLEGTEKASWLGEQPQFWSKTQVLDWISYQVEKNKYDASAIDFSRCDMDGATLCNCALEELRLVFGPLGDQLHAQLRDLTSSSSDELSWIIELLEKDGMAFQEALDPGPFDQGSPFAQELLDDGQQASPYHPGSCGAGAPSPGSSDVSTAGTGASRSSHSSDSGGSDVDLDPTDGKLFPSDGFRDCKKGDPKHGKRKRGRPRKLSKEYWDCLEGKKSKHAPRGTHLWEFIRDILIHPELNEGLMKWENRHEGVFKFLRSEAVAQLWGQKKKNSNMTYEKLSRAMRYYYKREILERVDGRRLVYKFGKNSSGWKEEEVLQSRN
Conditions: protein: recombinant; tags: N-terminal GST; dsDNA, one strand shown. An outline of the steps:
as §1

The next assay addresses CRX (Homo sapiens, UniProt O43186 1-299). The settings on record: protein: recombinant; tags: N-terminal GST; dsDNA, one strand shown. The essentials: as §1
The next assay has as its target ETV1 (Homo sapiens, UniProt P50549 1-477). Conditions: protein: recombinant; tags: N-terminal GST; dsDNA, one strand shown. The essentials:
as §1

Chain of CRX (O43186 whole entry): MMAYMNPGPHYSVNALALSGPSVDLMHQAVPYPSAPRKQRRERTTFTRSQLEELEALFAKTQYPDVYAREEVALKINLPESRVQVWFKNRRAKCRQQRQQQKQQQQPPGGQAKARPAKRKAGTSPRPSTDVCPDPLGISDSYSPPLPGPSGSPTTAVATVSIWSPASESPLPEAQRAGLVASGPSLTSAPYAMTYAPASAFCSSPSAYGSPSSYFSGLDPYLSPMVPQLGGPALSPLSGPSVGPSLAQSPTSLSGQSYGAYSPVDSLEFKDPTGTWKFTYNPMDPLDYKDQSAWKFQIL
Chain of ETV1 (P50549 whole entry): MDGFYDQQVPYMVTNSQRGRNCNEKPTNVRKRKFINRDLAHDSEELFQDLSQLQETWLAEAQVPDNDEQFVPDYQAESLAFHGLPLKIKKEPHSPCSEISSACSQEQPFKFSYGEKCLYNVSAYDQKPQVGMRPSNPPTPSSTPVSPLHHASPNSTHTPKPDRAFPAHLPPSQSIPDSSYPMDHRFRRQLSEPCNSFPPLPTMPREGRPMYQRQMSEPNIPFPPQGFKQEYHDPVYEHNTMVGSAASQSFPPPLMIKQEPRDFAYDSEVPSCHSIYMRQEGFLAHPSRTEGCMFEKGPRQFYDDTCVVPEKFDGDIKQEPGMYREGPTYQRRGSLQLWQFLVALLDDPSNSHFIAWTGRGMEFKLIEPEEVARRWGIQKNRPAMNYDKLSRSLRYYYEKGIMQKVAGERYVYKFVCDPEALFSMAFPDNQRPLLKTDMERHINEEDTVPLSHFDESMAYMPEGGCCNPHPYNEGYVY
Chain of ELF1 (P32519 whole entry): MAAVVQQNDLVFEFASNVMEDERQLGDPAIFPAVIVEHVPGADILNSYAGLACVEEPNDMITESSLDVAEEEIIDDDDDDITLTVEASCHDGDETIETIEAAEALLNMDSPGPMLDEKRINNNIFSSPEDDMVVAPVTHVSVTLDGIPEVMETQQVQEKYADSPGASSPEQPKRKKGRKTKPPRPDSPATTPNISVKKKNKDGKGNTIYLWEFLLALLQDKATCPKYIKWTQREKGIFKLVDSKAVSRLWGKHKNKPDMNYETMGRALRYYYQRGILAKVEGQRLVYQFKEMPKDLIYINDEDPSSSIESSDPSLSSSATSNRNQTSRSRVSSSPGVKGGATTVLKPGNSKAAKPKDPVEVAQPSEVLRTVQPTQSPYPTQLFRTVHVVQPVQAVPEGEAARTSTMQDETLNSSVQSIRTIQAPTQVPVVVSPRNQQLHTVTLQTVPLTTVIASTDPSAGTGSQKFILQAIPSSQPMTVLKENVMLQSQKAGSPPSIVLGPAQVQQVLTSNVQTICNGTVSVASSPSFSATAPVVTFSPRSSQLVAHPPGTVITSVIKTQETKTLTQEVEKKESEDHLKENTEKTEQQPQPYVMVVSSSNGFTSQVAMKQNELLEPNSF
Chain of ELF4 (Q99607 whole entry): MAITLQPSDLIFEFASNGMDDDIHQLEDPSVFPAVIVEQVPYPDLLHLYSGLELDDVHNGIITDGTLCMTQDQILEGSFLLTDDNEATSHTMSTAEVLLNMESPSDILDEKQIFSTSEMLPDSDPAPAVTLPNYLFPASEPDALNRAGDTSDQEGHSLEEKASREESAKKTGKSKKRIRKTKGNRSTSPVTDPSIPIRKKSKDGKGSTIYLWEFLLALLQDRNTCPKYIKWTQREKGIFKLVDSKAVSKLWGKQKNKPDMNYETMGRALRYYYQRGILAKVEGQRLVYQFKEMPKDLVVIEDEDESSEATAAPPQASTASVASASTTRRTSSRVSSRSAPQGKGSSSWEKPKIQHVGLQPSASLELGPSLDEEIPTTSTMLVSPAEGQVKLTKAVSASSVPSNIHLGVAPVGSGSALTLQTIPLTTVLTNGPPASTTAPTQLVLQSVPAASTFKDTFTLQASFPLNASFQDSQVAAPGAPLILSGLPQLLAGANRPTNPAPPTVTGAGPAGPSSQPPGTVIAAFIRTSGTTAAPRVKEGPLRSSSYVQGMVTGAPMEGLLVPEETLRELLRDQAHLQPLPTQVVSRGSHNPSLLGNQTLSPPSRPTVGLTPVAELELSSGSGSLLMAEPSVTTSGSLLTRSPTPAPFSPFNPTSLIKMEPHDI
Chain of SPIB (Q01892 whole entry): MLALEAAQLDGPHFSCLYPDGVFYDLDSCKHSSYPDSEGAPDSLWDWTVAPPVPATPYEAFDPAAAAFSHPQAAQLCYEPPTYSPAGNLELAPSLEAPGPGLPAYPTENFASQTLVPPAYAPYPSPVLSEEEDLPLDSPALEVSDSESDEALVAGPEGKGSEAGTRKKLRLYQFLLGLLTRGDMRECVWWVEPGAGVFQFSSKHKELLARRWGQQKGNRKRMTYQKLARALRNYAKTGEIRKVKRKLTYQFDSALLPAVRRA
Chain of ETV5 (P41161 whole entry): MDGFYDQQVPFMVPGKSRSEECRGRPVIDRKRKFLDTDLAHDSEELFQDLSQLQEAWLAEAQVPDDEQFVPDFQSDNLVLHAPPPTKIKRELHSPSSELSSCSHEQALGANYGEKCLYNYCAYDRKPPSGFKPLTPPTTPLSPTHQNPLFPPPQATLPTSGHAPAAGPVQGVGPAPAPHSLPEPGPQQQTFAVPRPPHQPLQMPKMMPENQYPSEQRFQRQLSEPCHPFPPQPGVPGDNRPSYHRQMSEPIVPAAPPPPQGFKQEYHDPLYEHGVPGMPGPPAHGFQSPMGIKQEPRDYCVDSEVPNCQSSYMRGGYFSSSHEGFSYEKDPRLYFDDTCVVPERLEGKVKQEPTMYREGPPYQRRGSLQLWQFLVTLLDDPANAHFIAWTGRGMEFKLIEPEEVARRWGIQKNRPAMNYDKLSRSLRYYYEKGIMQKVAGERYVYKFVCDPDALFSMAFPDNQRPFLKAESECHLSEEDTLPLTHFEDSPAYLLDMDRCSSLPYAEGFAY
Chain of HSF1 (Q00613 whole entry): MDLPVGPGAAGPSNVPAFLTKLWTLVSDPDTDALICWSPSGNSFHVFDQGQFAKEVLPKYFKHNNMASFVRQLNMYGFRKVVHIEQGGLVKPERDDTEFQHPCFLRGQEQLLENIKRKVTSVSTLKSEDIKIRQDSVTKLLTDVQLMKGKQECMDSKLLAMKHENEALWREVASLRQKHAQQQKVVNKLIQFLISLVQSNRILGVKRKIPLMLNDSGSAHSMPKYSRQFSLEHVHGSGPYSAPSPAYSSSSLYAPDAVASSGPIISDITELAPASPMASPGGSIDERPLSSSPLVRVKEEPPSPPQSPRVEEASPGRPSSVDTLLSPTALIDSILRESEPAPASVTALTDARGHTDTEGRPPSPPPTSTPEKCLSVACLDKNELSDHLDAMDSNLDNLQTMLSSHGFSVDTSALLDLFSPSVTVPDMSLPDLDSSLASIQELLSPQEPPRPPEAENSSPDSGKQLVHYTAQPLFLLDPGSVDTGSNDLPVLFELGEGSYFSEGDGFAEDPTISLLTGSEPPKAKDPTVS

Consider GGATTT, for which the binding signal with FLI1 was 1.33 fold enrichment (6-mer frequency, TF over GST control); with ELK1, 1.25 fold enrichment (6-mer frequency, TF over GST control); with GABPA it was 1.26 fold enrichment (6-mer frequency, TF over GST control); with ERG it was 1.34 fold enrichment (6-mer frequency, TF over GST control); with ELF1, 1.23 fold enrichment (6-mer frequency, TF over GST control); in the assay with EHF it was 1.24 fold enrichment (6-mer frequency, TF over GST control). In addition, the binding signal with SPI1 is 1.22 fold enrichment (6-mer frequency, TF over GST control); with SPIB it was 1.29 fold enrichment (6-mer frequency, TF over GST control); with ELK3, 1.48 fold enrichment (6-mer frequency, TF over GST control); in the assay with FEV, 2.01 fold enrichment (6-mer frequency, TF over GST control); with ETV5, 1.33 fold enrichment (6-mer frequency, TF over GST control); with HSF1 it was 1.62 fold enrichment (6-mer frequency, TF over GST control). For the same sequence, the binding signal with SPIC was 1.16 fold enrichment (6-mer frequency, TF over GST control); in the assay with ELF4 it was 1.26 fold enrichment (6-mer frequency, TF over GST control); with ELK4 it was 1.25 fold enrichment (6-mer frequency, TF over GST control); in the assay with ETV2 it was 1.27 fold enrichment (6-mer frequency, TF over GST control); in the assay with ELF3, 1.15 fold enrichment (6-mer frequency, TF over GST control); with CRX, 2.47 fold enrichment (6-mer frequency, TF over GST control). In addition, the binding signal with ETV1 was 1.22 fold enrichment (6-mer frequency, TF over GST control).

The values are drawn from publication PMC7862700, “An all-to-all approach to the identification of sequence-specific readers for epigenetic DNA modifications on cytosine”.
